Rab9 promoter act = activators of Rab9 promoter; Potency, µM (highest dose often 9.22 µM), without a hit: top-dose activation, negative = inhibition, most hits filed as activators; 2.8% of 320,000 active; AID 485297; Huh7 Rab9 promoter-luciferase reporter, luminescence, 24 h; further: % of control where 0% means no effect; nearly all actives have a fitted effect of over 60% in size
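Quantitative HTS format; Huh7 Rab9-luciferase reporter cells (1500/well) receive compound 2 h post-plating, incubate 24 h at 37 °C, then get luciferase reagent for 10 min before luminescence reading.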
ELG1 genotox = induces genotoxicity in HEK293T cells with luciferase-tagged ELG1; 1.3% of 330,000 active; Potency, µM (highest dose often 46 µM), for inactives: at the highest dose activity change, positive = activation, actives largely listed as activators; AID 504466; HEK293T ELG1-luciferase reporter, luminescence, 16 h; further: % of control where 0% means no effect; nearly all actives have a fitted effect of over 60% in size
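After overnight (16 hr) compound treatment at 37 °C, ELG1-luciferase HEK293T cells were lysed with ONE-Glo; luminescence quantified 30 min later at room temperature.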
SMN2 splice enh = increases expression of the SMN2 splice variant. HEK293 SMN2-luciferase splicing reporter, luminescence, 30-36 h. Potency, µM (top dose mostly 46.1 µM), without a hit: at the top dose activity change, positive = activation, usual class: activators. 2.8% of 210,000 active; further: % of control where 0% means no effect; nearly all actives have a fitted effect of over 55% in size
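HEK293 cells carry an SMN2 minigene-luciferase reporter in which exon 7 inclusion puts luciferase in frame. Cells were seeded at 2000 cells/well, attached for 10-12 hours, then exposed to compounds for 30-36 hours at 37C before ONE-Glo luminescence.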
NPC1 prom act = activators of NPC1 promoter | Huh7 NPC1 promoter luciferase reporter, 24 h | Potency, µM (titrated, usually from 9.22 µM), for inactives: at the highest dose activation, actives largely listed as activators | 2.4% of 320,000 active | AID 485313; further: % of control where 0% means no effect; nearly all actives have a fitted effect of over 60% in size
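In 1536-well qHTS, Huh7 cells harboring an NPC1 promoter–luciferase construct received compound for 24 h; activation was quantified by luminescence following luciferase reagent addition.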
FLuc modulator = firefly luciferase modulation, counter-screen for miR-21 project; purified FLuc, Km substrates, luminescence inhibition; Potency, µM (titrated, usually from 57.5 µM), without a hit: top-dose activity change, negative = inhibition, hits mostly inhibitors; 6.9% of 360,000 active; AID 588342;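 further: plate controls were vehicle for no effect and reference inhibitor for full effect; nearly all actives have a fitted effect of over 55% in size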
Target sequence (P08659 whole entry, looked up): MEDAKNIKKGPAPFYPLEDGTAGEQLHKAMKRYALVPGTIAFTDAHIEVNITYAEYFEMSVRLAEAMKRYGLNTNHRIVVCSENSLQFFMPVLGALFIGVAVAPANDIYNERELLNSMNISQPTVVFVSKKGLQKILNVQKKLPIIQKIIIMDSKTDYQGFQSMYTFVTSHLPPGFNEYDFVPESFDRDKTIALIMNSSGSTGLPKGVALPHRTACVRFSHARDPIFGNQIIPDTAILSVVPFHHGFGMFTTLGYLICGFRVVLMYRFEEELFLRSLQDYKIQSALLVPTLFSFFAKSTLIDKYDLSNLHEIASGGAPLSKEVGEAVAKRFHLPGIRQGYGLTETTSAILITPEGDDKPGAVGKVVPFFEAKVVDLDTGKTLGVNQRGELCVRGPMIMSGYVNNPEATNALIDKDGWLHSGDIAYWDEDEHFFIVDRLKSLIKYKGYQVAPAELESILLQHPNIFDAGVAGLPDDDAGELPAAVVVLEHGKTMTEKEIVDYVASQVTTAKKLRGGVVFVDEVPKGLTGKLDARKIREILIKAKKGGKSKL
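Biochemical qHTS of compounds, final roughly 60 µM downward over six points, against 10 nM purified firefly luciferase using Km concentrations of substrates (10 uM D-luciferin, 10 uM ATP) in Tris acetate pH 7.5 buffer; luminescence output.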
KinaseGlo FLuc = blocks Kinase-Glo luciferase, a counter-screen artifact; Q27757; Kinase-Glo luciferase, ATP luminescence, 8 min; Potency, µM (titrated, usually from 38.3 µM), inactives show at the top dose activity change, negative = inhibition, hits mostly inhibitors; 0.28% of 200,000 active; further: on the % scale 0 is the no-effect control and ±100 the full control effect; nearly all actives have a fitted effect of over 60% in size
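Kinase-Glo luciferase light output from ATP and luciferin was measured with 10 uM ATP, within the enzyme's linear range. Buffer: 50 mM imidazole pH 7.2, 50 mM KCl, 7 mM MgCl2, 0.01% Tween 20, 0.05% BSA; luminescence read after 8 min at ambient temperature.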
Starred values were filed as active, the others as inactive; [ ] = dose if it differs, or a comment. Rows were chosen to be rich in hits. Some 7.3% of all compounds tested hit in one or more screens of this group. The call rests on the fitted dose curve; in most records, active means well fitted curve in the direction sought with a large enough effect; inconclusive means small, poorly fitted or top-dose-only effect, or another doubt; inactive means no such curve, though single readings can be large; an effect the other way counts as inactive or inconclusive. Potency means the concentration at half of the fitted maximal effect.

For CC(=O)Nc1ccc2nc(-c3cccs3)[nH]c2c1 the results were Rab9 promoter act 2.5µM*, ELG1 genotox inconclusive, SMN2 splice enh inconclusive, NPC1 prom act inconclusive, FLuc modulator 12µM* and KinaseGlo FLuc -13%.
Screening O=C(N/N=C/C(Br)=C/c1ccccc1)c1ccncc1 returned Rab9 promoter act 2%, ELG1 genotox 12%, NPC1 prom act -2% and FLuc modulator 24µM*.
Screening Cc1ccc(C(=O)CSc2ncnc3ccccc23)o1 returned Rab9 promoter act 4µM*, ELG1 genotox 12%, SMN2 splice enh 11%, NPC1 prom act 4µM*, FLuc modulator 13µM* and KinaseGlo FLuc -18%.
CCn1ccc(C(=O)Nc2ccc(S(=O)(=O)Nc3ccccc3OC)cc2)n1 was read as Rab9 promoter act 0%, ELG1 genotox -4%, SMN2 splice enh -63%, NPC1 prom act 2%, FLuc modulator 4% and KinaseGlo FLuc 5%.
`COc1cc(C)ccc1OCc1cc(C(=O)N2CCN(C3CCCCC3)CC2)no1` gave Rab9 promoter act inconclusive, ELG1 genotox inconclusive, NPC1 prom act inconclusive and FLuc modulator 17µM*.
Screening Cc1ccc(CNC(=O)C(C)n2nc(C)c3sc4ccccc4c3c2=O)cc1 (centres undefined) returned FLuc modulator 13µM*.
Cc1ccc(NC(=O)c2nc[nH]c2C(=O)N2CCc3ccccc3C2)cc1 was read as Rab9 promoter act 1%, ELG1 genotox 1%, NPC1 prom act -1% and FLuc modulator 6%.
For Cc1ccc(NC(=O)c2sccc2C)nc1 the results were Rab9 promoter act 0.5µM*, ELG1 genotox 2.9µM*, NPC1 prom act 0.89µM* and FLuc modulator 12µM*.
For CC(C)n1cnc2c(oc3ccccc32)c1=O the results were Rab9 promoter act 11%, ELG1 genotox 14%, NPC1 prom act 7% and FLuc modulator 17µM*.
For Cn1c(SCC(=O)N2CCN(c3ccccc3)CC2)nnc1-c1c[nH]c2ccccc12 the results were Rab9 promoter act -5%, ELG1 genotox -17%, SMN2 splice enh -56%, NPC1 prom act 0%, FLuc modulator -3% and KinaseGlo FLuc 1%.
`CC(=O)c1cc2c(cc1NC(=O)c1cc(C)nn1-c1ccccc1)OCO2` gave Rab9 promoter act -18%, ELG1 genotox 3%, SMN2 splice enh -10%, NPC1 prom act -20%, FLuc modulator 3% and KinaseGlo FLuc -3%.
S=C(Nc1ccc(Br)cc1)N1CCCC1 was read as Rab9 promoter act 3%, ELG1 genotox 12%, SMN2 splice enh 8.9µM*, NPC1 prom act 16%, FLuc modulator 15µM* and KinaseGlo FLuc -2%.
`O=C(O)C1(Nc2ccc(Cl)cc2)CCCC1` gave SMN2 splice enh 3%[9.22 µM] and KinaseGlo FLuc -2%[7.66 µM].
For O=C(Nc1ccc2ccccc2n1)c1ccccc1Cl the results were Rab9 promoter act 0.56µM*, ELG1 genotox inconclusive, NPC1 prom act 0.71µM* and FLuc modulator 1.3µM*.
Screening CCN1Cc2ccccc2-c2ccccc2S1(=O)=O returned ELG1 genotox 3%.
Screening COc1ccc(-c2cc(CS(=O)(=O)c3ccccc3)on2)cc1 returned Rab9 promoter act 3.2µM*, ELG1 genotox inconclusive, SMN2 splice enh 18µM*, NPC1 prom act 3.2µM*, FLuc modulator 11µM* and KinaseGlo FLuc 1%.
O=C(N/N=C/c1c(Cl)cccc1Cl)c1n[nH]c2c1CCCC2 was read as Rab9 promoter act 2.8µM*, ELG1 genotox inconclusive, SMN2 splice enh 18µM*, NPC1 prom act 2.8µM*, FLuc modulator 6.7µM* and KinaseGlo FLuc 8.9µM*.
`Cc1ccc(S(=O)(=O)NCC(c2ccc3c(c2)OCO3)N2CCOCC2)cc1` (centres undefined) gave Rab9 promoter act -1%, ELG1 genotox -1%, NPC1 prom act -2% and FLuc modulator 0%.
`Cc1[nH]c2ccccc2c1/C=N/Nc1nc(Nc2ccccc2)nc(N2CCOCC2)n1` gave Rab9 promoter act 0%, ELG1 genotox -10%, SMN2 splice enh -8%, NPC1 prom act 13%, FLuc modulator 4.8µM* and KinaseGlo FLuc -2%.
Cc1cc(C)cc(NC(=O)CCNC(=O)c2ccc([N+](=O)[O-])cc2)c1 was read as Rab9 promoter act -8%, ELG1 genotox -3%, NPC1 prom act -3% and FLuc modulator 4%.
`COc1ccc(NC(=O)c2ccccc2SC)cc1OC` gave Rab9 promoter act 1%, ELG1 genotox 1%, SMN2 splice enh -14%, NPC1 prom act 0%, FLuc modulator -13% and KinaseGlo FLuc -5%.
O=C(NC(=O)c1ccc(F)cc1F)Nc1ccc(Cl)cc1 was read as Rab9 promoter act 2.2µM*, ELG1 genotox 13%, NPC1 prom act inconclusive and FLuc modulator -10%.
COc1ccc(CNC(=O)C2Cc3cc(S(=O)(=O)N4CCCCCC4)ccc3N2C(C)=O)cc1 (centres undefined) was read as FLuc modulator 3%.
For Cc1cc(-n2c(C)cc(C(=O)COc3ccc(F)c(F)c3)c2C)no1 the results were Rab9 promoter act inconclusive, ELG1 genotox 9%, NPC1 prom act 28% and FLuc modulator 17µM*.
c1ccc(CCNc2nc(-c3ccccn3)cs2)cc1 was read as Rab9 promoter act 2µM*, ELG1 genotox inconclusive, SMN2 splice enh inconclusive, NPC1 prom act 3.5µM*, FLuc modulator 6.7µM* and KinaseGlo FLuc -3%.
`Cn1nccc1C(=O)NC(=S)Nc1sc2c(c1C#N)CCCCC2` gave Rab9 promoter act inconclusive, ELG1 genotox 14%, SMN2 splice enh 15%, NPC1 prom act inconclusive, FLuc modulator 3.8µM* and KinaseGlo FLuc 0%.
Cc1ccccc1C(=O)OCCN1CCOCC1 was read as Rab9 promoter act 1%, ELG1 genotox 9%, SMN2 splice enh -4%, NPC1 prom act -3%, FLuc modulator 0% and KinaseGlo FLuc -3%.
CCCOc1ccc2[nH]c(C(=O)N/N=C/c3cc(OC)c(OC)c(OC)c3)cc2c1 was read as Rab9 promoter act 14%, ELG1 genotox -6%, NPC1 prom act 11% and FLuc modulator 13µM*.
